Inconclusive results are not listed. Entries that show only a call come without a potency. Active and inactive are the calls of the source. Calls come from the whole dose curve; as a rule, active = well fitted inhibition curve with a large enough effect in the repeat runs; inconclusive = weak or mixed curves; inactive = flat fitted curve, though single readings scatter.
These compounds were tested against Cytochrome P450 2D6 (Homo sapiens) (UniProt P10635) (assay: Cytochrome P450 family 2 subfamily D member 6 (CYP2D6) small molecule antagonists: luciferase biochemical (cell-free) qHTS assay (AID 1645840; note: nearly all actives have a fitted effect of over 55% in size)). Settings: P450-Glo CYP2D6 enzyme, luciferin luminescence, 1 h; series mostly up to 57.4 µM.
Chain of Cytochrome P450 2D6 (Homo sapiens) (P10635 whole entry, looked up): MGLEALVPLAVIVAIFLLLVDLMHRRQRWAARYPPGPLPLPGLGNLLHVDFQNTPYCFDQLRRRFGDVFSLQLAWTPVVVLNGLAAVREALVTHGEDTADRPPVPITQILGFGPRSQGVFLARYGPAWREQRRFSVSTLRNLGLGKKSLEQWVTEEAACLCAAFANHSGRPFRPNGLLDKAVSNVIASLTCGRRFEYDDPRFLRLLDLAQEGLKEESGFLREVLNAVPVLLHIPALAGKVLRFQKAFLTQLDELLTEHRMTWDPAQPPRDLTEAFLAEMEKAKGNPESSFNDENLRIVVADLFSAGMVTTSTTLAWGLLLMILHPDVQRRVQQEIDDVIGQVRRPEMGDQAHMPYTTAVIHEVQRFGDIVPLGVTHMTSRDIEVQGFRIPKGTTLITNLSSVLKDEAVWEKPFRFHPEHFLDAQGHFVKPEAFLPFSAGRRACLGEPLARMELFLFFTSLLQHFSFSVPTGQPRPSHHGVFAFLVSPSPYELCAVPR
In short: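 P450-Glo luminescent screen: recombinant CYP2D6 enzyme–proluciferin substrate mix preincubated with compound 10 min at room temperature, then NADPH regeneration added for 1 h at room temperature. Detection reagent added for 20 min; luciferin light read as relative luminescence units.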
`COc1cccc(OC)c1C(=O)N[C@@H]1C(=O)N2[C@@H]1SC(C)(C)[C@@H]2C(=O)O` was tested, and the Potency was “inactive”. `N[C@@H](CCC(=O)N[C@@H](CS)C(=O)NCC(=O)O)C(=O)O` was tested, and the Potency was “inactive”. In the case of `OC[C@@H](O)[C@@H](O[C@@H]1O[C@H](CO)[C@H](O)[C@H](O)[C@H]1O)[C@H](O)[C@@H](O)CO`, the Potency is reported as “inactive”. For `CC(=O)Oc1ccc(C(c2ccc(OC(C)=O)cc2)c2ccccn2)cc1`, the Potency was 15.5 µM (active). In the case of `O=c1[nH]c(=O)n([C@H]2C[C@H](O)[C@@H](CO)O2)cc1C(F)(F)F`, the Potency is reported as “inactive”. With `CC(=O)N(O)CCCCCNC(=O)CCC(=O)N(O)CCCCCNC(=O)CCC(=O)N(O)CCCCCN` the Potency was “inactive”. In the case of `Cc1ccc(O)c2ncccc12`, the Potency is reported as “inactive”. With `CCCCCCCCCCCCCCCC[N+](C)(C)CCN(Cc1ccc(OC)cc1)c1ncccn1` the Potency was 5.49 µM (active). For `Nc1ccc(C(=O)Nc2ccccc2N)cc1`, the Potency was “inactive”. `COC(=O)C1=C(C)NC(C)=C(C(=O)O[C@@H]2CCCN(Cc3ccccc3)C2)[C@@H]1c1cccc([N+](=O)[O-])c1` was tested, and the Potency was 6.92 µM (active). `CC(=O)Oc1ccc(C(=C2CCCCC2)c2ccc(OC(C)=O)cc2)cc1` was tested, and the Potency was 15.5 µM (active). With `C=C(CC)C(=O)c1ccc(OCC(=O)O)c(Cl)c1Cl` the Potency was “inactive”. `C/C=C(/C(=C/C)c1ccc(O)cc1)c1ccc(O)cc1` was tested, and the Potency was 24.5 µM (active). With `CCOc1ccc(Cc2nccc3cc(OCC)c(OCC)cc23)cc1OCC` the Potency was 13.8 µM (active). With `C[C@H](CCC(=O)O)[C@H]1CC[C@H]2[C@@H]3C(=O)C[C@@H]4CC(=O)CC[C@]4(C)[C@H]3CC(=O)[C@]12C` the Potency was “inactive”.

Reference: PubChem BioAssay (NCATS)
Potency is the fitted concentration of half-maximal effect.
